Source: PubChem BioAssay (National Center for Advancing Translational Sciences (NCATS))
Sampled rows, rich in hits. Any-hit rate of the full collection: about 21%.
D3 ag: qHTS of D3 Dopamine Receptor Agonist: qHTS | max activation, % | D3R DiscoveRx beta-arrestin cells, luminescence, 90 min | AID 652048, 2013 | 410,000 compounds, 0.58% hits; in the data active = max activation above about 30%; note: 0% is about no effect
Target sequence (P35462 whole entry, looked up): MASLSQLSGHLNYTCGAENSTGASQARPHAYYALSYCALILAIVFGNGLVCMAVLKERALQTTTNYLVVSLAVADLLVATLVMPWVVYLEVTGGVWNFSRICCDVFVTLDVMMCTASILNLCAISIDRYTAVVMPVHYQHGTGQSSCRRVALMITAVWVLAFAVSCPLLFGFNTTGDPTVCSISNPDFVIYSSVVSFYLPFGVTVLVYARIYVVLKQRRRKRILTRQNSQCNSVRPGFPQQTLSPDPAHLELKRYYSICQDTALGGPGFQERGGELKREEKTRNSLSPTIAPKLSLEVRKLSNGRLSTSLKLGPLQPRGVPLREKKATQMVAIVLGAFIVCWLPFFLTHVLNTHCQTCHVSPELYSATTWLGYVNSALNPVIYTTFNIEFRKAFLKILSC
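Agonist-mode cell screen: cells plated at 1500/well and incubated overnight at 37 °C, then exposed to library compounds for 90 min at 37 °C. Detection reagent was added for 30–60 min at room temperature, and luminescence was read.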
DRD3 antagonist: qHTS of D3 Dopamine Receptor Antagonist: qHTS; D(3) dopamine receptor (Homo sapiens), P35462; D3R cells, DiscoveRx beta-arrestin luminescence, antagonist mode; hits give low values; 360,000 compounds, 2.5% hits; max response, negative = inhibition, %; AID 652054, 2013; in the data active = max response below about -50%; inconclusive = no clear call, values can overlap the other calls; note: % is set by controls: 0 for no effect and ±100 for the full control effect
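Cells plated overnight at 1500 cells/well, then exposed to library compounds with dopamine controls for 90 minutes at 37 degrees C. DiscoveRx reagent added for 30–60 minutes at room temperature; luminescence read, quantitative HTS format.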
TDP1 cell CPT: qHTS for Inhibitors of human tyrosyl-DNA phosphodiesterase 1 (TDP1): qHTS in cells in presence of CPT; chicken DT40 Tdp1-/-;hTDP1 cells + 20 nM CPT, ATP luminescence, 48 h; Potency, µM (series often up to 46.2 µM), for the others: top-dose activity change, negative = growth inhibition, actives largely listed as inhibitors; 420,000 compounds, 12% hits; note: potency is the fitted concentration of half-maximal effect; % is set by controls: 0 for no effect and ±100 for the full control effect; nearly all actives have a fitted effect of over 55% in size
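Cell growth measured by CellTiter-Glo luminescence after a minimum 48 h, 37 C compound exposure with 20 nM CPT in Tdp1-knockout DT40 cells stably expressing hTDP1, seeded 400/well; qHTS titration format.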
ClpP mod: qHTS Assay for Activators of ClpP; Potency, µM (series often up to 57.5 µM), for inactives: top-dose activity change, negative = active; purified B. subtilis ClpP, FRET peptide cleavage, 20 min; 340,000 compounds, 1.9% hits; ATP-dependent Clp protease proteolytic subunit (Bacillus subtilis (strain 168)), P80244; AID 651965, 2013; active = well fitted falling curve with a large enough effect; inconclusive = small, poorly fitted or top-dose-only effect; inactive = no such curve, though single readings can be large or run the other way; note: potency is the fitted concentration of half-maximal effect; the source files actives as falling curves though it sought activators and does not explain the sign; nearly all actives have a fitted effect of over 65% in size
Target sequence (P80244 whole entry, looked up): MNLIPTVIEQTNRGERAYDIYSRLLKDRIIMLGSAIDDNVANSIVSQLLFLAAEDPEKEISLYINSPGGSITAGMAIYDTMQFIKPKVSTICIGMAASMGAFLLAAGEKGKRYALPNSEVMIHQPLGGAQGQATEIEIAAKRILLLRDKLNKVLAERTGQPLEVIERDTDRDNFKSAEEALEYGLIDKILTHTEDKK
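ClpP 10 microg/mL final, pH 8 Tris/KCl buffer with BSA, glycerol, Tween-20; compound pinned in; FRET-FV substrate; RT 20 min; Ex320/Em430; ΔFRET vs ADEP 5.8 microM, DMSO, no enzyme.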
TDP1 cell noCPT: qHTS for Inhibitors of human tyrosyl-DNA phosphodiesterase 1 (TDP1): qHTS in cells in absence of CPT; AID 686978, 2013; DT40 Tdp1-/- hTDP1 cells, no CPT, ATP luminescence, 48 h; Potency, µM (highest dose often 46.2 µM), without a hit: at the top dose activity change, negative = growth inhibition, most hits filed as inhibitors; 420,000 compounds, 15% hits; note: potency is the fitted concentration of half-maximal effect; % is set by controls: 0 for no effect and ±100 for the full control effect; nearly all actives have a fitted effect of over 55% in size
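Seeded 400 DT40-hTDP1 cells/well (vehicle DMSO, no 20 nM CPT); pinned compounds; ≥48 hr at 37 °C; CellTiter-Glo luminescence as viability measure.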
IL1B secr inh: qHTS for Inhibitors of Inflammasome Signaling: IL-1-beta AlphaLISA Primary Screen; AID 743279, 2014; 360,000 compounds, 4.7% hits; activity change, % at 57.5 µM; THP-1 LPS/ATP IL-1B secretion, AlphaLISA, 16 h; hits give low values; in the data active = activity change below about -50%; inconclusive = mostly about -30% to -49%; note: % is set by controls: 0 for no effect and ±100 for the full control effect
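THP-1 cells pretreated 1 hr with compounds (up to 57.5 uM final), then stimulated with LPS (250 ng/mL final) plus ATP (1.25 mM final); secreted IL-1B measured by AlphaLISA after 16 hr, decreased signal indicating inhibition.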
Numbers without * were called inactive; ? = inconclusive; nt = no result shown; [ ] = dose if it differs, or a comment. Unless noted, calls come from the whole dose curve; as a rule, active = well fitted inhibition curve with a large enough effect; inconclusive = small, poorly fitted or top-dose-only effect; inactive = flat fitted curve, though single readings scatter.

SMILES	D3 ag	DRD3 antagonist	TDP1 cell CPT	ClpP mod	TDP1 cell noCPT	IL1B secr inh
O=C(Nc1ncccc1O)c1c(O)c2ccccc2[nH]c1=O	6	30	?	-1%	?	31
Cc1ccsc1CNCc1cc(Cl)ccc1O	-20	-17	-27%	-2%	-23%	-19
CCOc1ccc(CCNC(=O)c2nn(C)c3c2CSc2ccc(C)cc2-3)cc1OCC	3	nt	?	-3%	13µM*	nt
CS(=O)(=O)N(Cc1ccc(Cl)cc1)c1ccc(C(=O)Nc2cccnc2)cc1	14	-23	-17%	-1%	-29%	0
COc1cccc(CNC(=O)c2c(OC)cc(=O)n3c2CCN(C(=O)c2csc(C)n2)CC3)c1	nt	nt	0%	nt	-1%	nt
CCc1ccccc1NC(=O)Cn1c(=O)n(C(C)C)c(=O)c2oc3ccccc3c21	-16	nt	-22%	-19%	?	nt
CC(/C=C1\SC(=O)N(CC(=O)Nc2cccc(O)c2)C1=O)=C\c1ccccc1	-2	?	-1%	-1%	?	-57*
CC(=O)Nc1sc(C)c(C)c1C(=O)OCCOc1ccccc1	15	7	-7%	nt	?	14
Cc1cc(C)cc(OCC(=O)NCC(c2ccc(Cl)cc2)N2CCCCC2)c1 (configuration not stated)	-8	nt	21µM*	0%	16µM*	nt
NC[C@@H]1O[C@H](c2ccccc2)Cc2c1ccc(O)c2O	nt	nt	6.7µM*	nt	9.4µM*	nt
Cc1c(-c2ccccc2)n(-c2ccccc2O)c2nc3c(c(=O)n(C)c(=O)n3C)n12	13	nt	nt	-2%	nt	nt
Cc1ccccc1-n1nc(C)c2cc(C(=O)NCc3cccnc3)sc21	-50	-60*	-27%	28µM*	-21%	-3
CCC[C@H]1COCCS(=O)(=O)N1Cc1ccc(F)cc1	nt	nt	-12%	0%	-15%	nt
CCOC(=O)c1cnn2c(C)cc(-c3ccccc3)nc12	-7	19	-11%	-30%	-1%	-23
COC(=O)C1=C(C)N(Cc2ccccc2)C(=O)N[C@H]1CCc1ccccc1	1	0	7%	-1%	5%	0
CC1CN(C(=O)Nc2ccccc2)c2ccccc2-[n+]2ccsc21 (configuration not stated)	10	15	3.7µM*	0%	12µM*	-18
Clc1ccc(Cl)c(OCCCCN2CCCCC2)c1	-18	-106*	18µM*	0%	?	0
Cc1ccccc1S(=O)(=O)N1C(c2ccc(Cl)c(Cl)c2)CC=C(C(=O)O)C1c1cccc(Br)c1 (configuration not stated)	-5	-25	?	-2%	?	50
Cc1ccc(-c2nnc(N3CCOCC3)c3ccccc23)cc1S(=O)(=O)N(C)C	-14	5	-24%	nt	-13%	-6
CCS(=O)(=O)c1nc(S(=O)(=O)c2ccc(C)cc2)c(NCCCOC)s1	-16	nt	-24%	-1%	?	nt
C[C@]12CC[C@H](O)CC1=CCC1C2CC[C@@]2(C)C1CC[C@@H]2NCc1ccccc1 (some centres not stated)	-9	0	21µM*	-1%	21µM*	17
CC1C2(C)OC(=N)C(C#N)(C(C)O2)C1(C#N)C#N (configuration not stated)	4	11	-26%	nt	-9%	-9
Cc1ccc(N/C=C(\C#N)S(=O)(=O)c2ccccc2)cc1	5	1	-6%	nt	-12%	-20
Cc1ccc(S(=O)(=O)N2CCN(S(=O)(=O)c3ccccc3)C2)cc1	3	-51*	-29%	1%	-5%	0
CN(C(=O)COc1ccc(Br)cc1Cl)C1CCCCC1	-11	-12	?	2%	?	-52*
SMILES	D3 ag	DRD3 antagonist	TDP1 cell CPT	ClpP mod	TDP1 cell noCPT	IL1B secr inh
O=C(Nc1ccn(CCCN2CCN(Cc3ccc(F)cc3)CC2)c(=O)n1)OCc1ccccc1	-2	-30	21µM*	1%	15µM*	-10
O=C(c1[nH]ncc1-c1cccc(Br)c1)C1CO1 (configuration not stated)	-9	-12	1.6µM*	0%	1.8µM*	-96*
CCCCC(CC)CNC(=O)C1CCC(CNS(=O)(=O)c2cccc3nsnc23)CC1 (configuration not stated)	3	nt	?	0%	21µM*	nt
CC(C)c1ccc2[nH]c(O)c(N=NC(=O)c3cccc(S(=O)(=O)N4CCCCC4)c3)c2c1	10	31	12µM*	-1%	9.2µM*	17
COc1ccc(NC(=O)NC23CC4CC(CC(C4)C2)C3)cc1OC	-1	?	-18%	2%	?	-13
CCOC(=O)C1=C(C)NC2=C(C(=O)CCC2)C1c1cccnc1 (configuration not stated)	-8	-22	-11%	?	-6%	3
Cc1csc2nc(COc3ccc(NC(=O)C(C)C)cc3)cc(=O)n12	-2	nt	-2%	-5%	-27%	nt
O=[N+]([O-])c1ccc(O)c(Nc2ncnc3ccc(Br)cc23)c1	9	10	-20%	nt	12µM*	27
O=C(Nc1cccc(F)c1)c1cc(S(=O)(=O)N2CCOCC2)ccc1N1CCCC1	-5	-17	5%	0%	-27%	-30
COc1ccccc1CCNC(=O)C1(c2cccs2)CCOCC1	-9	nt	?	0%	?	nt
COc1cc2[nH]c(=O)n(CCCCCC(=O)NCCc3ccccc3)c(=O)c2cc1OC	-4	nt	-16%	-7%	-14%	nt
Cc1ccccc1Sc1ccc(N)cn1	-2	-17	-3%	-26%	-16%	0
CCOC(=O)c1ccc(NC(=O)c2c(NCc3cc(OC)ccc3OC)sc3c2CCC3)cc1	7	nt	16µM*	-5%	?	nt
O=C(CN1C(=O)C2CCCCC2C1=O)OCC(=O)c1ccc(F)cc1 (configuration not stated)	1	-1	5%	-2%	-3%	1
Cc1cc(C(F)(F)F)c(C#N)c(SCC(=O)Nc2nc3cc(Br)ccc3s2)n1	11	22	4%	nt	-26%	-146*
CCCCN(C(=O)CSc1nnc(-c2ccc(OC)cc2)n1CC)c1c(N)n(Cc2ccccc2)c(=O)[nH]c1=O	-9	-17	-4%	nt	-19%	-60*
COc1ccc(OC)c(CNS(=O)(=O)c2cn(C)cn2)c1	-1	-13	7%	-1%	-13%	-24
c1ccc2c(c1)[nH]c1c(NCC3CCCO3)ncnc12 (configuration not stated)	1	19	?	28µM*	15µM*	11
O=C(OCc1ccccc1F)c1ccc(-c2nnn(Cc3ccccc3)n2)cc1	-11	nt	?	-3%	-19%	nt
